Most compounds without a hit are left out; they make up all but 3.3% or so of the library.
D3 ag – agonists of human D3 dopamine receptor; 0.58% of 410,000 active; max activation, %; P35462; D3R DiscoveRx beta-arrestin cells, luminescence, 90 min; in the data active means max activation above about 30%; further: 0% is about no effect
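Agonist-mode cell screen: cells plated at 1500/well and incubated overnight at 37 °C, then exposed to library compounds for 90 min at 37 °C. Detection reagent was added for 30–60 min at room temperature, and luminescence was read.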
PI4K2A block – inhibitors of human PI4K2A. Q9BTU6. purified PI4K2A, ADP-Glo luminescence, 1 h; stronger effect = lower value. activity change, negative = inhibition, % at 76.9 µM. 0.13% of 420,000 active. AID 1346378; in the data active means activity change below about -50%; inconclusive means mostly about -30% to -49%;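 further: -100% = wells without enzyme as full effect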
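Compounds are screened against recombinant PI4K2A using PI as substrate and ATP, the latter dispensed at 300 microM. Reactions run one hour at ambient temperature before ADP-Glo detection; full inhibition defined by wells lacking enzyme.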
PI5P4K alpha inh – inhibitors of human PI5P4K alpha; PI5P4Kalpha enzyme, ADP-Glo luminescence, 60 min; stronger effect = lower value; max response, %; 1.2% of 330,000 active; active means max response of -50% or lower; inconclusive means between -30% and -50%; inactive means -30% or higher; further: value at the top dose of about 77 µM; on the % scale 0 is the no-effect control and ±100 the full control effect
Target sequence (P48426 whole entry, looked up): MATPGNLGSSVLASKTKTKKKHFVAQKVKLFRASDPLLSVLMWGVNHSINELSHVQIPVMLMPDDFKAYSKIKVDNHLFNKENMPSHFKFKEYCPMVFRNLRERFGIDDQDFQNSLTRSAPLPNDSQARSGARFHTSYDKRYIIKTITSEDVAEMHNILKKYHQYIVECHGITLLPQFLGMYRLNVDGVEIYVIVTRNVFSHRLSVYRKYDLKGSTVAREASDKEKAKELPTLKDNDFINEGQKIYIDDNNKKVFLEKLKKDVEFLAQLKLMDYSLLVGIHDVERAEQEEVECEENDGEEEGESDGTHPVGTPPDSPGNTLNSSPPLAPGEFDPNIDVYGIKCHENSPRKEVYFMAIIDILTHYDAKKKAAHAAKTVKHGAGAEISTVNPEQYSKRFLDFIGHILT
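Single end-point luminescence (ADP-Glo) quantified ADP from PI5P4Kalpha turnover; ATP 5 microM final, 1 h at RT, 0.1% CHAPS and 0.28 mM EGTA in HEPES pH 7.4.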
LDHA block – blocks human lactate dehydrogenase A. 0.15% of 480,000 active. activity change, % (values are at about 110 or 230 µM). P00338. purified LDHA, NADH/diaphorase-resazurin fluorescence; stronger effect = lower value; in the data active means activity change below about -30%; inconclusive means mostly about -25% to -30%;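 further: plate controls were DMSO wells for no effect and wells without enzyme for full effect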
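LDH5 2 nM; NADH 0.06 mM, pyruvate 0.2 mM; 200 mM Tris pH 7.4, EDTA, Tween-20; 5 min RT. Detection: diaphorase 0.133 mg/mL + resazurin 37 µM, fluorescence ex540/em590 at 0 and 20 min; normalized to enzyme-free and DMSO wells.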
D3 antag – antagonists of human D3 dopamine receptor; 2.5% of 360,000 active; D3R cells, DiscoveRx beta-arrestin luminescence, antagonist mode; stronger effect = lower value; max response, negative = inhibition, %; P35462; in the data active means max response below about -50%; inconclusive means no clear call, values can overlap the other calls; further: on the % scale 0 is the no-effect control and ±100 the full control effect
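Cells plated overnight at 1500 cells/well, then exposed to library compounds with dopamine controls for 90 minutes at 37 degrees C. DiscoveRx reagent added for 30–60 minutes at room temperature; luminescence read, quantitative HTS format.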
An asterisk follows results filed as active; ! = a repeat was not active.

Screening Cc1ccc(C(=O)O)cc1NC(=S)NC(=O)c1ccc(-c2ccccc2)cc1 returned D3 ag -23.3, PI4K2A block 4.2, PI5P4K alpha inh -8.2, LDHA block inconclusive and D3 antag -52.4*.
COc1cc([N+](=O)[O-])cc(/C=N/NC(=O)Cn2cncn2)c1O was read as D3 ag -26.4, PI4K2A block -2.3, PI5P4K alpha inh -3.7, LDHA block 3.7 and D3 antag -75.9*.
Screening CC(NCc1ccccc1)c1ccccc1 (stereo not given) returned LDHA block 9.4.
For COc1ccc(CSc2nc(C)cc(=O)[nH]2)cc1Br the results were D3 ag -10.8, PI4K2A block -9.1, LDHA block 0.8 and D3 antag -83.9*.
Nc1cccc(P(=O)(c2ccccc2)c2ccccc2)c1 was read as D3 ag 3.5, PI4K2A block -0.9, PI5P4K alpha inh -2.6, LDHA block -3.9 and D3 antag 17.2.
For Clc1ccccc1Oc1ccc2nnc(-c3ccccc3)n2n1 the results were LDHA block -4.4.
CC1(C)CC1C(=O)Nc1ccc([N+](=O)[O-])cc1Br (stereo not given) was read as D3 ag 0.7, PI4K2A block 3.9, PI5P4K alpha inh 3.5, LDHA block -6.2 and D3 antag 71.9.
Screening COc1ccc2c(-c3ccccc3)cc(SCC(=O)NCC(F)(F)F)nc2c1 returned LDHA block 1.9.
`Cc1ccc(CNC(=O)Cn2ncn3cccc3c2=O)cc1` gave D3 ag 1.1, PI4K2A block -0.7, PI5P4K alpha inh 4.9, LDHA block -1.8 and D3 antag 8.4.
`CC(=O)c1ccc(NC(=O)C(C)Nc2ccc(Cl)cc2)cc1` (stereo not given) gave D3 ag -12.3, PI4K2A block -7.9, PI5P4K alpha inh 8.0, LDHA block -16.1 and D3 antag -55.8*.
For COc1cc(OC)c2c(-c3ccccc3)cc(=O)oc2c1C(CCN1CCCC(C)C1)c1ccc2c(c1)OCO2 (stereo not given) the results were D3 ag -50.8, PI4K2A block -4.2, PI5P4K alpha inh 1.6, LDHA block 0.0 and D3 antag -69.8*.
Screening Oc1ccc(/C=N/N(Cc2ccccc2)c2ccccc2)c(O)c1O returned D3 ag 1.6, PI4K2A block -5.1, PI5P4K alpha inh -76.2*, LDHA block 31.1 and D3 antag 0.4.
`O=C(O)CN1C(=O)/C(=C\c2cc(Br)ccc2OCc2ccc(F)cc2)SC1=S` gave D3 ag 2.3, PI4K2A block -6.0, PI5P4K alpha inh inconclusive, LDHA block -34.0* and D3 antag 11.9.
`CN(C)CCCn1cnc2c1c(=O)[nH]c(=O)n2C` gave LDHA block -8.1.
Screening CCC(CO)Oc1cc(NCc2ccccc2O)c2ncn(C(C)C)c2c1 (stereo not given) returned D3 ag 50.4*, PI4K2A block -3.6, PI5P4K alpha inh -2.8, LDHA block 12.5 and D3 antag 182.8.
For CCc1ccc(NC(=O)c2ccc3c(c2)S(=O)(=O)N=C(C)N3CC(C)C)cc1 the results were LDHA block -0.2.
Screening O=C(CSc1nnc(-c2cccnc2)n1Cc1ccco1)Nc1ccc(Cl)c(Cl)c1 returned PI4K2A block 0.4.
`C/C=C/Cn1c(SCc2ccc(C)cc2)nc2c1c(=O)[nH]c(=O)n2C` gave D3 ag 1.4, PI4K2A block 8.2, PI5P4K alpha inh -6.9, LDHA block -7.9 and D3 antag 0.0.
`Cc1ccc(C2CC(c3ccccc3)=NN2C(=S)Nc2ccccc2)o1` (stereo not given) gave D3 ag -2.8, PI4K2A block 6.7, PI5P4K alpha inh -0.3, LDHA block 1.1 and D3 antag -51.1*.
Screening N#CC(C#N)=C(N)/C(C#N)=C/c1ccc(O)cc1 returned PI4K2A block 3.2.
For CCOC(=O)Cc1csc(NC(=O)CC)n1 the results were D3 ag 0.2, PI4K2A block 1.3, LDHA block -10.7 and D3 antag -0.2.
O=C(O)CN1C(=O)/C(=C\c2cc([N+](=O)[O-])ccc2OCc2ccccc2Cl)SC1=S was read as D3 ag -3.5, PI4K2A block -0.9, PI5P4K alpha inh -71.5*, LDHA block 5.1 and D3 antag -7.9.
`O=C(NCCc1ccc(O)c(O)c1)C1COc2ccccc2O1` (stereo not given) gave D3 ag 92.1*, PI4K2A block -2.9, PI5P4K alpha inh 3.0, LDHA block 5.2 and D3 antag 12.6.
For CCN1CCc2c(sc(NC(=O)Nc3cccc(Cl)c3)c2C(N)=O)C1 the results were LDHA block 4.6.
For COc1ccc(/C=N/Nc2cc(C)nc(N3CCOCC3)n2)cc1OC the results were D3 ag 0.7, PI4K2A block 2.6, PI5P4K alpha inh 0.8, LDHA block -5.3 and D3 antag 50.2.
Screening COc1cccc(N2CCN(CC(=O)Nc3ccccc3C(=O)NCCc3ccccc3)CC2)c1 returned D3 ag 33.8*, PI4K2A block -1.1, PI5P4K alpha inh -6.2, LDHA block -0.2 and D3 antag 26.9.
For Cc1ccc(Oc2cc([N+](=O)[O-])cc3c2C(=O)Nc2ccccc2O3)cc1 the results were D3 ag 49.5*, PI4K2A block -4.2, PI5P4K alpha inh inconclusive, LDHA block -8.2 and D3 antag -12.3.
Screening COc1ccc(CCNC(=O)CCSc2nc(Cl)nc3nc[nH]c23)cc1OC returned LDHA block 9.8.
For CN(Cc1nc2ccccc2c(=O)[nH]1)C(=O)c1cc(C2CC2)nn1-c1ccccc1 the results were D3 ag 2.3, PI4K2A block 6.1, PI5P4K alpha inh 0.7, LDHA block -1.9 and D3 antag -59.7*.
`Cc1cc(C)nc(S/C=C/C(=O)c2ccccc2F)n1` gave D3 ag -17.1, PI4K2A block -12.2, PI5P4K alpha inh 2.2, LDHA block -1.5 and D3 antag -84.6*.
For COc1ccc(C(CC(=O)O)NC(=O)c2ccccc2)cc1OC (stereo not given) the results were D3 ag -12.3, PI4K2A block 3.7, PI5P4K alpha inh -3.5, LDHA block -3.2 and D3 antag -59.6*.
Nn1c(SCC(=O)NC2CCCCC2)nnc1-c1n[nH]c2c1CCC2 was read as PI4K2A block -4.0.
For O=C1c2ccccc2S(=O)(=O)c2cc(C(=O)N3CCN(c4ncccn4)CC3)ccc21 the results were D3 ag 9.7, PI4K2A block 4.9, PI5P4K alpha inh -4.4, LDHA block -10.5 and D3 antag 6.8.
For c1ccc(-c2ccccc2OCCCN2CCOCC2)cc1 the results were D3 ag 0.4, PI4K2A block 0.2, PI5P4K alpha inh -5.5, LDHA block -30.1* and D3 antag 0.2.
`O=C(CNC(=O)c1ccccc1)NCC(=O)OCC(=O)c1cccc2ccccc12` gave LDHA block -0.5.
